Measurements taken from the supplement of paper PMC4894684.
Structures can show the parent of a compound that is named as a salt. ± gives the standard deviation of the averaged measurements.

test system: Toxoplasma gondii RH (in HFF); assay: parasite growth relative to the screen mean (all compounds = 100%); higher = less inhibition of parasite growth; conditions: 5 µM; 72 h; oxygen 21 %
Outline: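 Each value is parasite growth expressed against the screen mean, averaged over two screens, where the mean of all compounds = 100%. The screen used 5 µM final compound on confluent human foreskin fibroblasts infected with RH β-Gal–GFP Toxoplasma (MOI 1:5) within 2 h and grown 72 h at 21% O2. Parasite number was measured by a CPRG β-Gal assay against in-plate standard curves.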

SMILES | parasite growth [%]
COCCCC/C(=N\OCCN)c1ccc(C(F)(F)F)cc1 [Fluvoxamine maleate] | 49.7 ± 11
CC#CCOC(=O)C1=CCCN(C)C1 [Arecaidine but-2-ynyl ester tosylate] | 144 ± 12
N#C/C(=C\c1ccc(O)c(O)c1)C(=O)NCCCc1ccccc1 | 154 ± 16
CC(C)NC[C@H](O)COc1cccc2ccccc12 [(S)-(-)-Propranolol hydrochloride] | 81.8 ± 3.3
CC(Cc1ccc(O)c(O)c1)(NN)C(=O)O [(S)-(-)-Carbidopa] | 147 ± 34
Cc1nc2c(OCc3ccccc3)cccn2c1CC#N | 153 ± 7.3
N=C(N)NC(=N)Nc1ccccc1 [1-Phenylbiguanide hydrochloride] | 91.9 ± 21
CCOC(=O)[C@H](CCc1ccccc1)N[C@H]1CCc2ccccc2N(CC(=O)O)C1=O [Benazepril hydrochloride] | 140 ± 36
COc1cccc(CCc2ccccc2OCC[C@@H]2C[C@@H](O)CN2C)c1 | 53.4 ± 25
Cc1ccc(/C=N/NC(=O)c2ccccc2Oc2ccccc2)o1 | 72.7 ± 4.9
Cc1ccc(NC(=O)c2cccc(N(C)C)c2)cc1NC(=O)c1ccc(O)cc1 | 141 ± 7.3
CN(CC[C@@H](Oc1ccc(-c2ccccc2)cc1)c1ccc(F)cc1)CC(=O)O [ALX 5407 hydrochloride] | 136 ± 5.8
CC(C)(C(=O)O)c1ccc(C(O)CCCN2CCC(C(O)(c3ccccc3)c3ccccc3)CC2)cc1 (centres undefined) [Fexofenadine hydrochloride] | 122 ± 26
CCc1cc(C(C)=O)c(O)cc1OCCCCCC(C)(C)c1nn[nH]n1 | 111 ± 4.1
COc1ccc2[nH]c(C(=O)c3ccccc3)cc2c1 | 38.5 ± 2.6
CCSC(=N)N [EIT hydrobromide] | 166 ± 23
NC(C(=O)O)c1ccc(C(=O)O)c(C(=O)O)c1 (centres undefined) | 141 ± 3
CC[N+](CC)(CC)CC(=O)Nc1c(C)cccc1C [QX 314 bromide] | 63.6 ± 9.3
CC(C)NCCN(C(C)C)S(=O)(=O)c1ccc(Cl)cc1Cl | 142 ± 34
CC1CCN=C(N)S1 (centres undefined) [AMT hydrochloride] | 70.6 ± 8.5

SMILES | parasite growth [%]
COc1ccc2[nH]c(-c3ccccc3)c(CCNC(C)=O)c2c1 [2-Phenylmelatonin] | 149 ± 20
O=c1cc(N2CCNCC2)oc2c(-c3ccccc3)cccc12 | 150 ± 30
O=C(O)CCC/C=C\CC1C(O)CC(O)C1/C=C/C(O)COc1cccc(Cl)c1 (racemic) [(±)-Cloprostenol sodium salt] | 121 ± 15
CCOc1ccccc1OC(c1ccccc1)C1CNCCO1 (centres undefined) [Reboxetine mesylate] | 102 ± 5.2
O=C1CCC(N2C(=O)c3ccccc3C2=O)C(=O)N1 (centres undefined) [Thalidomide] | 151 ± 46
c1ccc(C(NCCNC(c2ccccc2)c2ccccc2)c2ccccc2)cc1 [AMN 082 dihydrochloride] | 35.1 ± 15
CC1=C(CC(=O)O)c2cc(F)ccc2/C1=C\c1ccc([S+](C)[O-])cc1 (centres undefined) [Sulindac] | 183 ± 34
CC1(C)C[C@@H]1C(=O)N/C(=C\CCCCSC[C@H](N)C(=O)O)C(=O)O [Cilastatin sodium] | 117 ± 14
CN1[C@@H]2CC[C@H]1C[C@@H](OC(=O)c1c[nH]c3ccccc13)C2 [Tropisetron hydrochloride] | 106 ± 3.1
CC(C)NCC(O)COc1cccc2ccccc12 (centres undefined) [Propranolol hydrochloride] | 99.4 ± 14
Cc1ccc2c(c1)c1c3n2CCNC3CCC1 (centres undefined) [Pirlindole mesylate] | 152 ± 16
Cc1[nH]c(/C=C2\C(=O)Nc3ccc(S(=O)(=O)Cc4c(Cl)cccc4Cl)cc32)c(C)c1C(=O)N1CCC[C@@H]1CN1CCCC1 | < 0
CNC(=O)[C@H]1O[C@@H](n2cnc3c(NCc4cccc(I)c4)nc(Cl)nc32)[C@H](O)[C@@H]1O | 120 ± 28
COc1ccc(C2CNC(=O)C2)cc1OC1CCCC1 (centres undefined) [Rolipram] | 92.1 ± 23
COc1ccc(CCN(C)CCc2ccc(OC)c(OC)c2)cc1OC [YS-035 hydrochloride] | 136 ± 23
CCCn1c(=O)[nH]c2nc(-c3ccc(S(=O)(=O)O)cc3)[nH]c2c1=O | 112 ± 5.7
O=C(CCCN1CCC(O)(c2ccc(Cl)cc2)CC1)c1ccc(F)cc1 [Haloperidol hydrochloride] | 134 ± 39
COc1ccc(CN(CCN(C)C)c2ccccn2)cc1 [Mepyramine maleate] | 115 ± 5.5
c1cnc(N2CCN(Cc3ccc4c(c3)OCO4)CC2)nc1 [Piribedil] | 70.3 ± 8.6
